# Test results taken from publication PMC7862700, “An all-to-all approach to the identification of sequence-specific readers for epigenetic DNA modifications on cytosine”.
# What was measured:
# Assay in all cases: DAPPL (digital affinity profiling via proximity ligation, sequencing); 10 mM Tris-HCl pH 7.5, 50 mM NaCl, 1 mM DTT, 4% glycerol, room temperature, 30 min; GST-TFs on glutathione beads, 16-mer random dsDNA library, 0.1% formaldehyde crosslink after washing; high values mean tight binding
# Conditions in all cases: protein: recombinant; tags: N-terminal GST; dsDNA, one strand shown
# ELK4 = molecular target: T1, ELK4 (Homo sapiens, UniProt P28324-2 1-405)
# T1 sequence: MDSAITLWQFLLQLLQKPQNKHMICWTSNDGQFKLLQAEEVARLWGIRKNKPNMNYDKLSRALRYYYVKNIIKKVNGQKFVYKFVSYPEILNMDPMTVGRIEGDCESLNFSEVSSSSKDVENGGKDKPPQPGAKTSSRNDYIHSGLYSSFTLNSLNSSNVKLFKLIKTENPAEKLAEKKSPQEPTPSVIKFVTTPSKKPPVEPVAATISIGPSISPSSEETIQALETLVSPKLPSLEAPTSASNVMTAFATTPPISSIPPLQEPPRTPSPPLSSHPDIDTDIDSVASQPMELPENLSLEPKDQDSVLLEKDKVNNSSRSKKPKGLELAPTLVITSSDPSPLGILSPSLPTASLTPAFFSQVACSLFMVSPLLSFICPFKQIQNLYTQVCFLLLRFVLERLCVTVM
# How it was run: (§1)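 Human transcription factors were made in yeast as GST fusions, captured on glutathione beads and barcoded with DNA. With a tag-only sample included, the pool was incubated with 200 nmole of a random double-stranded 16-mer DNA library in Tris/NaCl/DTT/glycerol buffer at room temperature for 30 min, then crosslinked with 0.1% formaldehyde after washing, ligated by proximity, amplified and sequenced. For binding signal, each hexamer's read frequency for a factor is divided by its frequency for the tag-only sample.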
# SPI1 = SPI1 (Homo sapiens, UniProt P17947 1-270)
# How it was run: as §1
# SPIB = SPIB (Homo sapiens, UniProt Q01892 1-262)
# How it was run: as §1
# FEV = molecular target: T2, FEV (Homo sapiens, UniProt Q99581 1-238)
# T2 sequence: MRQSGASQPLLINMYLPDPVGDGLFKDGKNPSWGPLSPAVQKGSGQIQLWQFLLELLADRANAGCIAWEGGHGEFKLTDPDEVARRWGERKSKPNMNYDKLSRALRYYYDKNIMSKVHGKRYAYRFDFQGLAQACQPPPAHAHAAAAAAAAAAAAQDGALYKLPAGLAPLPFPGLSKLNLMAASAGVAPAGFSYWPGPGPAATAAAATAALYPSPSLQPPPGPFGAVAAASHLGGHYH
# How it was run: as §1
# ELF4 = ELF4 (Homo sapiens, UniProt Q99607 1-663)
# How it was run: as §1
# ETV2 = molecular target: T3, ETV2 (Homo sapiens, UniProt O00321 1-342)
# T3 sequence: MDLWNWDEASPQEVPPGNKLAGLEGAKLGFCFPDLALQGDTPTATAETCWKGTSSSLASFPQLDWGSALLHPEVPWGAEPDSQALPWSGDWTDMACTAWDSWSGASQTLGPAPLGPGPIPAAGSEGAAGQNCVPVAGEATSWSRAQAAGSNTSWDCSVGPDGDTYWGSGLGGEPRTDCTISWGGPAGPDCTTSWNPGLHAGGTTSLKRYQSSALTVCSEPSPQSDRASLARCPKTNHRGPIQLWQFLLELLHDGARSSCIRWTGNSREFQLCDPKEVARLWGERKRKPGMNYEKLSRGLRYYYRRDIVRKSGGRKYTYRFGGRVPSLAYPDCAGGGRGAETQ
# How it was run: as §1
# ERF = molecular target: T4, ERF (Homo sapiens, UniProt P50548 1-548)
# T4 sequence: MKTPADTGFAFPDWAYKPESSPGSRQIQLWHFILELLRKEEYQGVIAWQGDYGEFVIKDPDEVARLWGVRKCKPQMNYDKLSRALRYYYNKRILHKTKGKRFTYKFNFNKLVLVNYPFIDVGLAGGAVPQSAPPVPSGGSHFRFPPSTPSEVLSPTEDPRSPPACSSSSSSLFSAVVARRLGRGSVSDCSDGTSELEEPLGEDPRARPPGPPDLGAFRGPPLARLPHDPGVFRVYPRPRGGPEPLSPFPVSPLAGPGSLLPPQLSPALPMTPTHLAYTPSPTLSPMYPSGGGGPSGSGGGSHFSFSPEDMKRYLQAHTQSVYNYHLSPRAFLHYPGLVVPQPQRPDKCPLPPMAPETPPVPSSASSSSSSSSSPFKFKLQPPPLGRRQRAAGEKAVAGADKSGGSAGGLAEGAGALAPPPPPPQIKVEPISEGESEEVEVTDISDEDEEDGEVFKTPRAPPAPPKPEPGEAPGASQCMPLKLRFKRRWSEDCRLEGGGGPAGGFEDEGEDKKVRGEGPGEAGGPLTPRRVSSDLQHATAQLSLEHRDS
# How it was run: as §1
# ETS2 = molecular target: T5, ETS2 (Homo sapiens, UniProt P15036 1-469)
# T5 sequence: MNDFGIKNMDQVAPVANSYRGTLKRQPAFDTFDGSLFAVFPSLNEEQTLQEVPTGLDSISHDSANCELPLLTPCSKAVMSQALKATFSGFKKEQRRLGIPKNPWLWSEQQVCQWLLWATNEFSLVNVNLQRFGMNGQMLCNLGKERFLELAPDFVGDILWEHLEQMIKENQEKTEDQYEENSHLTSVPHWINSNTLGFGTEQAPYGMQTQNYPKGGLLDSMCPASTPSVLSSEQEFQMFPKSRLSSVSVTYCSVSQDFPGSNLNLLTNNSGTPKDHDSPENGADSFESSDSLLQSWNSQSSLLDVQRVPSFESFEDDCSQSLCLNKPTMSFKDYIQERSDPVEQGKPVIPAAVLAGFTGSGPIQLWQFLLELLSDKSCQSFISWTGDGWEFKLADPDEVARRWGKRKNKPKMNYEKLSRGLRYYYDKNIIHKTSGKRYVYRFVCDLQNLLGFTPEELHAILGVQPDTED
# How it was run: as §1
# ELF1 = ELF1 (Homo sapiens, UniProt P32519 1-619)
# How it was run: as §1
# ERG = molecular target: T6, ERG (Homo sapiens, UniProt P11308 1-479)
# T6 sequence: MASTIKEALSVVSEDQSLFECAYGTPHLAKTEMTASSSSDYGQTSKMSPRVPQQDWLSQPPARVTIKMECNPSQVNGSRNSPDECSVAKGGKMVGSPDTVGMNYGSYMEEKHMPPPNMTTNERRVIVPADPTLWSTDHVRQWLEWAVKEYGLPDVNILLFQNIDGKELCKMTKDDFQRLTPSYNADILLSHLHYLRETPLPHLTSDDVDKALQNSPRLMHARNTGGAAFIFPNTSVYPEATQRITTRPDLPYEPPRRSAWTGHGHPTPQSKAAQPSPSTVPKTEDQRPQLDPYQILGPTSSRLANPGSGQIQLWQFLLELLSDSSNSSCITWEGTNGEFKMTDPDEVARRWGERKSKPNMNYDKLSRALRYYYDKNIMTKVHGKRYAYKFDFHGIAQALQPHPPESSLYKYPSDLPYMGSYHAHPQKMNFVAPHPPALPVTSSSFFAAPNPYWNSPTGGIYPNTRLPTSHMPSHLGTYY
# How it was run: as §1
# ELF4, sequence (Q99607 whole entry): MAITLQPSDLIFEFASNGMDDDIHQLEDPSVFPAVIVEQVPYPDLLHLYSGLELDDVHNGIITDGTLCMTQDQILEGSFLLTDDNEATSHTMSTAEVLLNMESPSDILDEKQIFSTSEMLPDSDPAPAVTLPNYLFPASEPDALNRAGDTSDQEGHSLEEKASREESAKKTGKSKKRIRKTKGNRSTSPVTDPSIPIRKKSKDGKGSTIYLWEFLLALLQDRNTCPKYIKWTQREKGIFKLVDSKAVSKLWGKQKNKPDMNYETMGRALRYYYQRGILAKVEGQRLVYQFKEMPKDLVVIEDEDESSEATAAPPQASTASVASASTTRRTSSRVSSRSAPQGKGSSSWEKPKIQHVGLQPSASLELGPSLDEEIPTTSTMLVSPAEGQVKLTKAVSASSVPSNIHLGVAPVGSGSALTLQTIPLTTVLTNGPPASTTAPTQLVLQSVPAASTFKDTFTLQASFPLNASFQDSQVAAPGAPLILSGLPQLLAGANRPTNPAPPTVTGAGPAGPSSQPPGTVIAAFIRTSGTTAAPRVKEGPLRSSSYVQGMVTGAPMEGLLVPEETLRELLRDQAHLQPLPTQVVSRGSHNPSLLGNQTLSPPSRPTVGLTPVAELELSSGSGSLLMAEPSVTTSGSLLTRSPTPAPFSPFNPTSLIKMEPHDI
# SPIB, sequence (Q01892 whole entry): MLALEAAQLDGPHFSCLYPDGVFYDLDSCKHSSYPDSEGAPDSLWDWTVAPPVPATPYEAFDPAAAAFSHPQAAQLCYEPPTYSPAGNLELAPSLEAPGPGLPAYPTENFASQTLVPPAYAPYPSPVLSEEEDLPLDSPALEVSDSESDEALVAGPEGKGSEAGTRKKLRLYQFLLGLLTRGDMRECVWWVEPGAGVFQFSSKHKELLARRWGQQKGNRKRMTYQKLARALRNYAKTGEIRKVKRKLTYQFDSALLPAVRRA
# ELF1, sequence (P32519 whole entry): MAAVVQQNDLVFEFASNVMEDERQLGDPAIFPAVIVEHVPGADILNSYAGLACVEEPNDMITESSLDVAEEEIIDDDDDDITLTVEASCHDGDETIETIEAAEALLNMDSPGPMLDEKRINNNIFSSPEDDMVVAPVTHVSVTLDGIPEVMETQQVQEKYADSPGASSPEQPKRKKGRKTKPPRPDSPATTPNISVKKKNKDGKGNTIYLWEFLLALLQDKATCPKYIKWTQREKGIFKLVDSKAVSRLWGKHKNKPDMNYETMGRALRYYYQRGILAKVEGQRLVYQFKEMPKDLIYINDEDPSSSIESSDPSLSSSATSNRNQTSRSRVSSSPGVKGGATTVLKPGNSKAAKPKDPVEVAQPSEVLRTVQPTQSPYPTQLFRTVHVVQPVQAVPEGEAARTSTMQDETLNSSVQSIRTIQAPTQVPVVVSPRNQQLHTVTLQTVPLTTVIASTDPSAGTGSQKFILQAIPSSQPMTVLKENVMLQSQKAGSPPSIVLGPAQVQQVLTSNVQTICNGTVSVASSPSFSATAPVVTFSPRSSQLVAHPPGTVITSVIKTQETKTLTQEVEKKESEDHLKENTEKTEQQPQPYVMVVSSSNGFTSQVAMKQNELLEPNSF
sequence,measurement,setting,value
GCAGGT,binding signal,ELK4,"1.01 fold enrichment (6-mer frequency, TF over GST control)"
GTTAGC,binding signal,SPI1,"1.01 fold enrichment (6-mer frequency, TF over GST control)"
same,binding signal,SPIB,"1 fold enrichment (6-mer frequency, TF over GST control)"
same,binding signal,FEV,"1 fold enrichment (6-mer frequency, TF over GST control)"
same,binding signal,ELF4,"1.06 fold enrichment (6-mer frequency, TF over GST control)"
same,binding signal,ETV2,"1.17 fold enrichment (6-mer frequency, TF over GST control)"
same,binding signal,ERF,"1.02 fold enrichment (6-mer frequency, TF over GST control)"
same,binding signal,ETS2,"1.01 fold enrichment (6-mer frequency, TF over GST control)"
GCCAAC,binding signal,ELF1,"1.01 fold enrichment (6-mer frequency, TF over GST control)"
same,binding signal,ELF4,"1.04 fold enrichment (6-mer frequency, TF over GST control)"
same,binding signal,ERF,"1.03 fold enrichment (6-mer frequency, TF over GST control)"
GCCATT,binding signal,ERG,"1.01 fold enrichment (6-mer frequency, TF over GST control)"
same,binding signal,SPI1,"1.03 fold enrichment (6-mer frequency, TF over GST control)"
same,binding signal,ELF4,"1.02 fold enrichment (6-mer frequency, TF over GST control)"
same,binding signal,ELK4,"1.07 fold enrichment (6-mer frequency, TF over GST control)"
same,binding signal,ERF,"1.03 fold enrichment (6-mer frequency, TF over GST control)"
